From PubChem BioAssay AID588689 (Southern Research Specialized Biocontainment Screening …, 2011)
Hit rate of the full screen: of about 340,000 compounds, about 1,000 (0.29%) were called active. Rule as the data show it: inconclusive = inhibition above about 29% without an active follow-up result; inactive = below that. Only a sample is shown. Potency and affinity values are given separately.

Target: Genome polyprotein (Dengue virus type 2 (strain 16681-PDK53)) (UniProt P29991)
Experiment: Dengue-2 NS5 methyltransferase inhibitors, primary screen, biochemical, confirmation dose response (AID 588689)
Details: Dengue-2 NS5 methyltransferase capping enzyme assay, at 25 µM, stronger effect = higher value
[1] = measured here: pilot screen replicate inhibition

Sequence of Genome polyprotein (Dengue virus type 2 (strain 16681-PDK53)) (P29991 whole entry, looked up): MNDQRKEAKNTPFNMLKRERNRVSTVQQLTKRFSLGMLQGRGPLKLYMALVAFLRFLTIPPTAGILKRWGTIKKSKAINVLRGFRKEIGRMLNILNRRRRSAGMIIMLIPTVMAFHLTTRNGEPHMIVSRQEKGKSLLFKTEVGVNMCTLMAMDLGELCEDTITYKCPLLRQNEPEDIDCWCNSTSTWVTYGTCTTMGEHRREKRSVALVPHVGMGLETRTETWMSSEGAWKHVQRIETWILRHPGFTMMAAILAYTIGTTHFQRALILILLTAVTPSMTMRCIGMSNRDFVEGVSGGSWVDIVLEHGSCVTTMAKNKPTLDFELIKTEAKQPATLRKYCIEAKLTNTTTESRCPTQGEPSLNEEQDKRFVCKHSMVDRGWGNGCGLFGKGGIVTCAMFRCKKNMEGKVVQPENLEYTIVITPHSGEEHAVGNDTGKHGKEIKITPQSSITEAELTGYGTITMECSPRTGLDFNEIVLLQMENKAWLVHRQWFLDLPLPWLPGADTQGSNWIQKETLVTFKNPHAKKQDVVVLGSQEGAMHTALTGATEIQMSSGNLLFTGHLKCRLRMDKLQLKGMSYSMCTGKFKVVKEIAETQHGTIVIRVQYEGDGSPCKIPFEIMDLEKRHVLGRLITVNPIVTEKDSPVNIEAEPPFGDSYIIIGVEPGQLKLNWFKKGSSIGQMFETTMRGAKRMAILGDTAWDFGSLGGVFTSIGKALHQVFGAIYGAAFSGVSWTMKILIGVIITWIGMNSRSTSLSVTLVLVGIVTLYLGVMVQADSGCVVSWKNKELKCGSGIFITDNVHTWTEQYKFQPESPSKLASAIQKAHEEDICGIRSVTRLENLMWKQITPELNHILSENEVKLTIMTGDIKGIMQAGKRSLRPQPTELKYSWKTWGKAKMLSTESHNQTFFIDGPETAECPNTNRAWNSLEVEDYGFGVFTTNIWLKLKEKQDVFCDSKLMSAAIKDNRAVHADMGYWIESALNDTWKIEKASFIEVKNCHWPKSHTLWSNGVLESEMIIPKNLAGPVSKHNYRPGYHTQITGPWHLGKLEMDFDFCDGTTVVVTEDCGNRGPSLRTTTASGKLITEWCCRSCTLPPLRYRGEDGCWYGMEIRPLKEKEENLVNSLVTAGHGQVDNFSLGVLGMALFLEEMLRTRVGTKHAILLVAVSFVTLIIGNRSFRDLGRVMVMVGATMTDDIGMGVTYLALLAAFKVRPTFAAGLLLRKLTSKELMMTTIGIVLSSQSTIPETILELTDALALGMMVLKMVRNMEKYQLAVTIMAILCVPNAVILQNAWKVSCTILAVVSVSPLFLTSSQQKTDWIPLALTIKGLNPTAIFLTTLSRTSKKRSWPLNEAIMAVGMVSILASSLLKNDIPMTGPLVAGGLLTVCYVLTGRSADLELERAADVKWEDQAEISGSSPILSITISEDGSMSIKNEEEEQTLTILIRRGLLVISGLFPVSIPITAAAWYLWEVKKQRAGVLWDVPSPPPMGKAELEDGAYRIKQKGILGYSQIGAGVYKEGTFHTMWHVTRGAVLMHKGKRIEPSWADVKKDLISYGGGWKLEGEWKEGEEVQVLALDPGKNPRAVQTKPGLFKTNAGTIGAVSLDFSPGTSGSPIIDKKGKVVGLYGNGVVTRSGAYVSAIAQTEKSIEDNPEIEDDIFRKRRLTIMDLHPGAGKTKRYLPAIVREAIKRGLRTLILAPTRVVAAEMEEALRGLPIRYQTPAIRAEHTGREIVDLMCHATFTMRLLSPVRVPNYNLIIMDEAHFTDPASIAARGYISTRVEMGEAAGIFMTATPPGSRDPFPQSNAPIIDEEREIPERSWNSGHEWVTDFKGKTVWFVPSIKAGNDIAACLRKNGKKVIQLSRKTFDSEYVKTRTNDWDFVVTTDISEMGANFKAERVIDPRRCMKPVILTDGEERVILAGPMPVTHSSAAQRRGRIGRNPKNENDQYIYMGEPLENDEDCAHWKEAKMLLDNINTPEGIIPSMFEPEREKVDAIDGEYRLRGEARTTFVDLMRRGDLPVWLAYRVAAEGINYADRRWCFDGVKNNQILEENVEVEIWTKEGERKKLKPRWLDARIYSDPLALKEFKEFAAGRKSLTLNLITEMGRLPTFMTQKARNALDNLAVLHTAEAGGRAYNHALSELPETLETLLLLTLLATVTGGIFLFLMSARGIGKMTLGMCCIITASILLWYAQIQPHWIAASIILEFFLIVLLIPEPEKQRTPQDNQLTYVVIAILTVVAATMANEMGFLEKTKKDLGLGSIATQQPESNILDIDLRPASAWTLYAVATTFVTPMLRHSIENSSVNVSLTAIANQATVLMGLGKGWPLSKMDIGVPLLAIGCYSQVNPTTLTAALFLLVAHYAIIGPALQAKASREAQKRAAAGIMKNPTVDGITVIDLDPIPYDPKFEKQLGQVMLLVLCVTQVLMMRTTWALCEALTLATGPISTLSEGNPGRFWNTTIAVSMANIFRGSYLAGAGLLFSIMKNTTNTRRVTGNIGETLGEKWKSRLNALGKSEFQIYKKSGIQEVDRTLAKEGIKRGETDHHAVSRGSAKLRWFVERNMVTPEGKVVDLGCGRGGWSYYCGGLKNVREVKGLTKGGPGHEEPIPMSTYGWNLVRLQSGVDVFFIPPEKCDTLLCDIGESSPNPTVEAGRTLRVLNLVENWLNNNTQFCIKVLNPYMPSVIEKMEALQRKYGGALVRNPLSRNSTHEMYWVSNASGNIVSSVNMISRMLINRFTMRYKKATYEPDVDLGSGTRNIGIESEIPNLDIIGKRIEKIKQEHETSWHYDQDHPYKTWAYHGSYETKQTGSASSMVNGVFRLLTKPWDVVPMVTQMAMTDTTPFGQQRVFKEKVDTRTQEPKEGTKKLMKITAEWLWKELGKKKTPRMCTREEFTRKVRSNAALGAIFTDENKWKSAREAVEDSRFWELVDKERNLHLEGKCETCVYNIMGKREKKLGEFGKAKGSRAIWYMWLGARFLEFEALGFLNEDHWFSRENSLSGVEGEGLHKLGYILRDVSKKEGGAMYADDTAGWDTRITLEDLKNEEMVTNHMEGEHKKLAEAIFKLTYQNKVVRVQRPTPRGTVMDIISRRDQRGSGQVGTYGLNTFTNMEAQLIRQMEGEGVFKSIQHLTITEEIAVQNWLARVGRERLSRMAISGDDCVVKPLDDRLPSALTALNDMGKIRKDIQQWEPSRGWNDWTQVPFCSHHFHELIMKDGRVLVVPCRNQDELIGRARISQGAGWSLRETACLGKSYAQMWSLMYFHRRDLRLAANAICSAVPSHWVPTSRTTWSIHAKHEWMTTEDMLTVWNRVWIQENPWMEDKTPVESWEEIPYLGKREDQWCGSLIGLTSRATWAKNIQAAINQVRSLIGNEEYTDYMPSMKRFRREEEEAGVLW

Compound	inhibition	inhibition [1] [%]
CCOC(=O)CSc1nnc(-c2cccs2)n1-c1ccccc1	-7.23% (inactive)	–
COc1ccc(C)cc1NC(=O)NNC(=O)c1ccoc1C	5.8% (inactive)	–
COc1cccc(NC(=O)CN2CCC(NC(=O)c3ccccc3C)CC2)c1	-2.2% (inactive)	–
Cc1cccc(NC2=C(NCCO)C(=O)c3ccccc3C2=O)c1	1.45% (inactive)	–
Cc1ccc(NC2=C(NC(=O)c3ccccc3)C(=O)c3ccccc3C2=O)cc1Cl	26.9% (inactive)	–
C=CCOc1ccc(/C=C/C(=O)OCC(=O)NCCCc2ccccc2)cc1	0% (inactive)	–
Cn1c(NC(=O)c2ccc(C(C)(C)C)cc2)cc(=O)n(C)c1=O	2.78% (inactive)	–
O=C(c1cccnc1)N1CCN(CCCc2ccccc2)CC1	-7.9% (inactive)	–
COc1cccc(/C=C2\SC(=S)N(CCC(=O)Nc3ccc(O)cc3)C2=O)c1	3.49% (inactive)	–
COc1ccc(/C=C2/SC(=S)N(CCC(=O)O)C2=O)cc1	4.79% (inactive)	–
O=C(O)CCN1C(=O)/C(=C\c2cccc(OCc3ccccc3)c2)SC1=S	40.6% (inactive)	–
Cc1ccc(NC(=O)COc2cccc(/C=C3\SC(=S)N(CCC(=O)O)C3=O)c2)cc1Cl	0.88% (inactive)	–
O=C(COC(=O)c1cc(S(=O)(=O)N2CCOCC2)ccc1F)NCc1ccc2c(c1)OCO2	-7.39% (inactive)	–
C/C(CCc1ccccc1)=N/NC(=O)C(=O)NC(C)c1ccccc1 (stereo unspecified)	-9.31% (inactive)	–
CCc1cc(C(=O)Cc2cnn(-c3ccccc3)c2)c(O)cc1O	5.45% (inactive)	-6.54
O=C(c1cnn(-c2ccccc2)c1)c1ccccc1O	4.45% (inactive)	–
O=C(Cc1ccc(Br)cc1)Nc1nc2ccccc2[nH]1	3.24% (inactive)	–
COc1cccc(C(=O)N/N=C/c2ccc(OC)c(COc3ccccc3C(N)=O)c2)c1	3.25% (inactive)	–
C=CCn1c(SCC(=O)NC(=O)NCCC)nnc1C1CCCCC1	3.46% (inactive)	–
O=C1c2ccccc2CCC12OC2c1ccc([N+](=O)[O-])cc1 (stereo unspecified)	-3.43% (inactive)	–

Compound	inhibition	inhibition [1] [%]
CCOc1ccc(C(=O)CSc2nnc(C3CC3)n2C)cc1	-4.8% (inactive)	–
CCOc1ccc(-c2cn(-c3ccc(OC)cc3)c(SC)n2)cc1	-2.59% (inactive)	–
COc1cccc(C(c2c(O)nc(SC)n(C)c2=O)c2c(O)nc(SC)n(C)c2=O)c1	16.2% (inactive)	-1.21
CCn1c(SCC(N)=O)nnc1-c1ccc(OC)c(OC)c1	-2.41% (inactive)	–
CCSc1nc2cc(OC)c(OC)cc2c(=O)n1CC	2.71% (inactive)	–
COc1ccc(C(c2c(O)nc(SC)n(C)c2=O)c2c(O)nc(SC)n(C)c2=O)cc1O	-4.46% (inactive)	–
COCCn1c(C)nnc1SCC(=O)NNC(=O)c1ccc(Br)cc1	-3.23% (inactive)	–
O=C(ONC(=O)C1C2C=CC(C2)C1C(=O)NOC(=O)c1ccccc1)c1ccccc1 (stereo unspecified)	-1.55% (inactive)	–
O=C(CC1SCCNC1=O)Nc1ccccc1Cl (stereo unspecified)	0% (inactive)	–
COc1ccccc1C(=O)NCC(=O)N/N=C/c1cn[nH]c1-c1ccccc1	-1.82% (inactive)	–
Cc1c(OC(C)C(=O)NCC(O)c2ccccc2)ccc2c3c(c(=O)oc12)CCCC3 (stereo unspecified)	2.62% (inactive)	–
CN1CCc2c(sc(NC(=O)c3ccc([N+](=O)[O-])o3)c2C(N)=O)C1	6.69% (inactive)	–
CC(C)N1CCc2c(sc(NC(=O)c3ccc([N+](=O)[O-])o3)c2C(N)=O)C1	-6.69% (inactive)	–
COc1ccc(C(CNC(=O)c2ccc(-c3ccccc3Cl)o2)N2CCCC2)cc1 (stereo unspecified)	1.14% (inactive)	–
NS(=O)(=O)c1ccc(CCNC(=O)Nc2ccc(Cl)c(Cl)c2)cc1	-1.37% (inactive)	–
CCc1c(C(=O)N2CCOCC2)csc1C	-2.41% (inactive)	–
O=C(c1ccccc1)c1cn[nH]c1-c1ccccc1O	-2.78% (inactive)	–
Cc1nc(COC(=O)c2ccc(CO)cc2)cs1	-2.35% (inactive)	–
COc1ccc(C(=O)OCc2csc(C)n2)c(O)c1	-2.19% (inactive)	–
CCCCCc1cc(OC)cc2c1C(=O)OC(C)(C)O2	1.32% (inactive)	-1.23

Compound	inhibition	inhibition [1] [%]
CCCCc1c(C(=O)O)cc(OC)cc1C(=O)O	5.73% (inactive)	–
COc1ccc(OC)c(C(=O)CCCC(=O)c2cc(OC)ccc2OC)c1	5.23% (inactive)	–
COc1ccc(OC)c(C(=O)CCCCC(=O)c2cc(OC)ccc2OC)c1	2.88% (inactive)	–
Cc1nc2c([nH]1)C1(CCN(Cc3ccccc3)CC1)C(C#N)=C(N)O2	12.1% (inactive)	–
O=C(c1ccncc1)N(Cc1cc2ccccc2[nH]c1=O)C1CCCCC1	-1.6% (inactive)	–
Cc1ccc(NS(=O)(=O)c2ccccc2)c(NS(=O)(=O)c2ccccc2)c1	13.2% (inactive)	–
COc1ccc(S(=O)(=O)NC2CC3CCC2C3)cc1 (stereo unspecified)	-4.66% (inactive)	–
COc1ccccc1COc1ccc2c(C)c(CCC(=O)O)c(=O)oc2c1C	7.18% (inactive)	–
Cc1c(CCC(=O)O)c(=O)oc2cc3occ(-c4ccc(Cl)cc4)c3cc12	18.3% (inactive)	–
COc1cccc(-c2coc3c(C)c4oc(=O)c(CC(=O)O)c(C)c4cc23)c1	1.96% (inactive)	–
Cc1c(CC(=O)O)c(=O)oc2c(C)c3occ(-c4ccc(Br)cc4)c3cc12	26.1% (inactive)	–
COc1ccc(-c2coc3c(C)c4oc(=O)c(CCC(=O)O)c(C)c4cc23)cc1	11.8% (inactive)	–
COc1cccc(-c2coc3cc4oc(=O)c(CCC(=O)O)c(C)c4cc23)c1	9.7% (inactive)	–
Cc1c(CCC(=O)O)c(=O)oc2cc3occ(-c4ccc(Br)cc4)c3cc12	17.7% (inactive)	–
Cc1c(CC(=O)O)c(=O)oc2c(C)c(OCc3ccc(F)cc3Cl)ccc12	1.96% (inactive)	–
CCC[C@@H](CN1CCC[C@H]1CN1C(N)=NC[C@@H]1Cc1ccccc1)N1C[C@@H]([C@H](C)CC)N(CCc2ccc(Cl)c(Cl)c2)C1=N	-10.2% (inactive)	–
COc1ccc(-n2c(=O)cc(N3CC(C)OC(C)C3)[nH]c2=O)cc1 (stereo unspecified)	-3.21% (inactive)	–
N#Cc1ccc(OCc2nnc3n2CCCCC3)cc1	-1.53% (inactive)	–
